Over roughly 68,000 sequences, “fluorescence intensity (a.u.)” has its median near 9,100; the highest 2% begin near 16,000. Many of the other results were omitted from the sample, so the highest values are more common in it than they were.

OsWRKY34, sequence (Q0JBA9 entry or part of it): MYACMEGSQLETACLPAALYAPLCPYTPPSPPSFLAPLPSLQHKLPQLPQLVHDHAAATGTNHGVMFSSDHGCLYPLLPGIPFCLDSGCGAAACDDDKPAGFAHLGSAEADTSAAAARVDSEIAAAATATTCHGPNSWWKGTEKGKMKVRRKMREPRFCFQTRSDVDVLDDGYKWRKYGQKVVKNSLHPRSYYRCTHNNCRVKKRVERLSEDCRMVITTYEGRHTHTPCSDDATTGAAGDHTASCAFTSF

The experiment addresses OsWRKY34 (Oryza sativa, UniProt Q0JBA9 1-250). Nature of the experiment: protein-binding microarray (RPBM); PBS, 2% BSA, 51.3 ng/ul salmon testes DNA, 50 uM zinc acetate, 200 nM TF, 25 C, 1 h; high values mean tight binding. The conditions noted are these: protein: recombinant; tags: N-terminal polyhistidine and DsRed monomer fusion (pET32a); label: CyDye5-dUTP incorporated in the synthesized complementary strand; 3' TTTTT single-stranded linker to array surface; dsDNA, one strand shown. The essentials: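 An Axon 4000B scanner gave the binding signal as per-feature fluorescence intensity in arbitrary units. This followed washing of a custom Agilent array that had been incubated for 1 h at 25 °C with 200 nM protein in PBS, 2% BSA, salmon testes DNA and 50 µM zinc acetate. The proteins were transcription factors fused at the N-terminus to polyhistidine and DsRed, expressed in E. coli BL21-CodonPlus and purified on Ni–NTA.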
On to “GAGGTCTACTGTTATTGGGGATTCTTTTTGGGTGGGGTGGCGGAGTCACCTAGTGCAG”, for which the binding signal is 31300 fluorescence intensity (a.u.).

On to “TGAGGTGAGGGCAGGGGCAGGGGCAGGGCGGACTGGCCAACGGAGTCACCTAGTGCAG”, for which the binding signal was 8680 fluorescence intensity (a.u.).

Regarding “TTTTTTTATTTTTTTTGAAATATTTTTTGTTGGGTTTTTTCGGAGTCACCTAGTGCAG”, the binding signal was 13100 fluorescence intensity (a.u.). Take “GAGATGGAGGTGGAGGTGGTGGAGGGGACGACGATGGTGGCGGAGTCACCTAGTGCAG”: the binding signal is 9610 fluorescence intensity (a.u.). For “CCAACCACTCCATCATCATTCGCAATCCAATCTCGCTCTTCGGAGTCACCTAGTGCAG”, the binding signal was 9230 fluorescence intensity (a.u.).

Consider “CTACTACTCTTTTCTCAGAGCTAGTGAGGGGCGGGCGGGCCGGAGTCACCTAGTGCAG”, for which the binding signal was 17500 fluorescence intensity (a.u.). With “ACTGTAGCCCATTTTTGATATGGCCAAGGCCCACATAGCACGGAGTCACCTAGTGCAG”, the binding signal was 8260 fluorescence intensity (a.u.). As for “GCTATGTAATGTCCCATCCGTGCTGTATAGTTTGGGTTTTCGGAGTCACCTAGTGCAG”, the binding signal is 17200 fluorescence intensity (a.u.). Turning to “TACTTGGTGCAGTGTTGAGCCTTGTTTTACAATAAATTTTCGGAGTCACCTAGTGCAG”, the binding signal is 8100 fluorescence intensity (a.u.). Regarding “AAGGTCGTTGACTTTTTATTCGTCCTCGTCTAATTTCTCCCGGAGTCACCTAGTGCAG”, the binding signal is 33600 fluorescence intensity (a.u.).

As for “CCTTTCACCCGCCCAAACTCATCCATCCATCGATCGCCCTCGGAGTCACCTAGTGCAG”, the binding signal is 8560 fluorescence intensity (a.u.). With “CGATTTTTATTTTTCGCCGGATGGGGTTGACTTTTTTTTACGGAGTCACCTAGTGCAG” the figure was 20900 fluorescence intensity (a.u.); with “GAGTCATAGTAGTGTAGTAGTGGGTCAACTCAGTCAAGTCCGGAGTCACCTAGTGCAG”, 8290 fluorescence intensity (a.u.); with “AATTTGGTGGGGTCGGGGTGGGTGCTTTAACTGGGGAGATCGGAGTCACCTAGTGCAG”, 24500 fluorescence intensity (a.u.). On to “CGGGGATGGAGGTGGTGGTGAGGCTGGCGACGGCGGGCCGCGGAGTCACCTAGTGCAG”, for which the binding signal is 12100 fluorescence intensity (a.u.). Take “TCACCGGGCGGTCACCGGAGGCGGAGGCGGAGGGAGGGGCCGGAGTCACCTAGTGCAG”: the binding signal was 10200 fluorescence intensity (a.u.). In the case of “ACCTCTAACCGCCACTAGTTTTTTATACTCTTCTCTATAGCGGAGTCACCTAGTGCAG”, the binding signal was 8470 fluorescence intensity (a.u.). Consider “TTCGAGCACATCTACTTCGCGCTCCCAAACTCCGTGGTGTCGGAGTCACCTAGTGCAG”, for which the binding signal is 8080 fluorescence intensity (a.u.). With “CACTCCGCTGCCGCCCGCCGGAAGGGGAGGGGAGGAGGGGCGGAGTCACCTAGTGCAG” the figure was 11700 fluorescence intensity (a.u.); with “GATTTCTGTGTTTTTCCTGTGGTCCAATCAAACGGTCATTCGGAGTCACCTAGTGCAG”, 12700 fluorescence intensity (a.u.); with “ATGTTTGACGCTGTTGACTTTTTTAAACATATTTGACTCTCGGAGTCACCTAGTGCAG”, 21500 fluorescence intensity (a.u.). With “TGGTGGTGGTTGTGGTTGGGTTGGTGTCTGTCTTTTGTACCGGAGTCACCTAGTGCAG” the figure was 16300 fluorescence intensity (a.u.); with “TCCACCATTGACCAATGCCACGTCCTGCCAAATCCTCCTCCGGAGTCACCTAGTGCAG”, 10700 fluorescence intensity (a.u.). Regarding “ATATATATATATATATATGTGTGTATATATATATATATATCGGAGTCACCTAGTGCAG”, the binding signal is 8920 fluorescence intensity (a.u.). “TGAAGGGCGGGAGGGGCGTTGCGCGGGAGTGGCCGCGCGGCGGAGTCACCTAGTGCAG”: the binding signal was 8670 fluorescence intensity (a.u.). With “GGGGCGCCGCCGTTCGTCCTGCTGCTTCCGCCGCATCCTGCGGAGTCACCTAGTGCAG” the figure was 9650 fluorescence intensity (a.u.); with “TATGTTCATTTCCTTATTTGCCTCTCGTCATGTCTCTTGACGGAGTCACCTAGTGCAG”, 10200 fluorescence intensity (a.u.). “CTTCTCTTTGTTTTCTTGTTTGCTTGCTTGGTGTAAAGAACGGAGTCACCTAGTGCAG”: the binding signal was 16100 fluorescence intensity (a.u.). Take “AATGATTACAACCTACCTCTTCTCAGCGGGGTGTCCATTACGGAGTCACCTAGTGCAG”: the binding signal is 8260 fluorescence intensity (a.u.). As for “TTTTCTTGTTTGATTGACATAATGGGCCCTACATATTTTTCGGAGTCACCTAGTGCAG”, the binding signal was 8440 fluorescence intensity (a.u.). Then “ATCGCTGGCTTATCATACTCTATTATACCTGCTCTAAGGACGGAGTCACCTAGTGCAG”, with 10000 fluorescence intensity (a.u.); and “GTTTTAATAATGTGTTTGTTTTGGGTTAAAAACCATACTACGGAGTCACCTAGTGCAG”, with 8340 fluorescence intensity (a.u.).

For “ACAATGGCACGGTCTACAAAATATATTTTTGACCTTATTTCGGAGTCACCTAGTGCAG”, the binding signal was 8440 fluorescence intensity (a.u.). As for “GCTGACTTCATCTTCATTTTAATATATCTCAAACACCACGCGGAGTCACCTAGTGCAG”, the binding signal is 10200 fluorescence intensity (a.u.). As to “GATGTTCCTGGCCGTGATCGAGCTCCTGCGTTCTTGCTTACGGAGTCACCTAGTGCAG”, the binding signal was 10400 fluorescence intensity (a.u.). For the sequence “GTGTATGTATATATGAGTATGTGTGTTTATATTGTATTTTCGGAGTCACCTAGTGCAG”, the binding signal is 8460 fluorescence intensity (a.u.). As to “TTGAAGTTTTTGGCAGGGGTTAGTTTCGAAATAAGTTTTCCGGAGTCACCTAGTGCAG”, the binding signal is 8480 fluorescence intensity (a.u.). For the sequence “TTTTATGTTTGTTGGTTGTTGAGTTTATGTGATTATATTTCGGAGTCACCTAGTGCAG”, the binding signal was 9050 fluorescence intensity (a.u.). Take “TCTAGGGTTAGGGTTTCGTGATTTTTGGTTTTTTATTTTTCGGAGTCACCTAGTGCAG”: the binding signal is 16900 fluorescence intensity (a.u.).

“GTTAGGGTTTTTTTTATTTTTCGATTTTTTTTGTGTTTTTCGGAGTCACCTAGTGCAG”: the binding signal is 12000 fluorescence intensity (a.u.). On to “CAGTTGGCCTGTTTGTTTGTTGGTTGTGATTAATCTGTGACGGAGTCACCTAGTGCAG”, for which the binding signal is 18800 fluorescence intensity (a.u.). As to “GCGTGTGTTGTGAGATGTATTATGTTGTGCTTTGTATTTTCGGAGTCACCTAGTGCAG”, the binding signal is 14900 fluorescence intensity (a.u.).

For “GTTGAAGTTTTTGGCAGGGGTTAGTTTCGAAATAAGTTTTCGGAGTCACCTAGTGCAG”, the binding signal is 8170 fluorescence intensity (a.u.). Then “CGGGCGATTCTAGGGTTATGGTTAGGGTTTTTTTTATTTTCGGAGTCACCTAGTGCAG”, with 14500 fluorescence intensity (a.u.); and “AGAACAGTTTTTAATCTGACATGTGCCTGTAGTTTGTTGTCGGAGTCACCTAGTGCAG”, with 10600 fluorescence intensity (a.u.); and “GGTTGAAGTTTTTGGCAGGGGTTAGTTTCGAAATAAGTTTCGGAGTCACCTAGTGCAG”, with 17900 fluorescence intensity (a.u.).

For the sequence “CGGGGCGTGAGGGGTTATGAGTATATTTGTATTTTTTTTTCGGAGTCACCTAGTGCAG”, the binding signal is 18400 fluorescence intensity (a.u.).

The values are drawn from paper PMC7819943, “Rice protein-binding microarrays: a tool to detect cis-acting elements near promoter regions in rice”.
